Data from PubChem BioAssay (EPA / NIEHS).
Values joined by “and” are separate entries in the source; they are usually repeats but may differ in a detail not shown here. Identical values can stand only once. A structure can be active in one record and inactive in another. Active and inactive are the calls of the source. How the source made its calls: active means hit-call score of the fitted dose curve at least 0.9, where 1 is the maximum; inactive means score below 0.9.

Assays:
[1] = BSK_BT_PBMCCytotoxicity: PBMC Cytotoxicity Assessment in the BioMAP Diversity Plus: BT Assay (AID 2284225); details: primary human B cells with PBMC;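 further: PBMC viability measured by Alamar Blue dye reduction fluorescence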
Summary of the method: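 75,000 cells/well; cpd 1 h → SEB + TSST-1 (20 ng/mL final each) → 90 h → Alamar Blue 6 h → fluor. 546/580 nm. DMSO = neg. control/baseline.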

[2] = read-out: Secreted IgG (sIgG), gene 3500; assay: BSK_BT_sIgG: BioMAP Diversity Plus: BT Assay for Secreted IgG (sIgG) Biomarker Activity (AID 2284226); details: primary human B cells with PBMC
Summary of the method: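 B cells co-cultured with PBMC were dosed with chemical and secreted IgG quantified by ELISA at 24 h. Activity was fitted in the positive direction relative to DMSO as negative control and baseline.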

[3] = BSK_BT_Bcell_Proliferation: Viability Assessment in the BioMAP Diversity Plus: BT Assay for B cell Proliferation (AID 2284227); details: primary human B cells with PBMC
Summary of the method: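 Human B cells co-cultured with PBMC were dosed with test chemicals and relative cell number was quantified by SRB staining at 72 h. Cells were fixed in 10% TCA, stained with 0.1% SRB and read at 560 nm. Activity was fitted in the positive direction against DMSO.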

[4] = read-out: Interleukin 6 (IL6), IL6 (gene 3569); assay: BSK_BT_xIL6: BioMAP Diversity Plus: BT Assay for Interleukin 6 (IL6) Biomarker Activity (AID 2284228); details: primary human B cells with PBMC
Summary of the method: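 IL-6 secretion measured (Luminex xMAP) in human primary B cell + PBMC co-culture at 24 h of chemical exposure; DMSO served as negative control and activity baseline, with curves fitted for increase.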

[5] = read-out: Interleukin 17A (IL17A), IL17A (gene 3605); assay: BSK_BT_xIL17A: BioMAP Diversity Plus: BT Assay for Interleukin 17A (IL17A) Biomarker Activity (AID 2284229); details: primary human B cells with PBMC
Summary of the method: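 Human primary B cells plus PBMC, treated 24 h with chemicals; supernatant IL-17A quantified on Luminex xMAP beads. Gain of signal over DMSO control scored as activity.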

[6] = read-out: Tumor necrosis factor (Homo sapiens) (UniProt P01375); assay: BSK_BT_xTNFa: BioMAP Diversity Plus: BT Assay for Tumor necrosis factor alpha (TNF-alpha) Biomarker Activity (AID 2284230); details: primary human B cells with PBMC
Summary of the method: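 B cells with PBMC in co-culture, dosed and sampled at 24 h; secreted TNF-alpha measured by Luminex xMAP bead assay. Activity fitted in the gain direction against DMSO as negative control and baseline.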

[7] = read-out: Vascular cell adhesion molecule 1 (VCAM1), VCAM1 (gene 7412); assay: BSK_MyoF_VCAM1: BioMAP Diversity Plus: MyoF Assay for Vascular cell adhesion molecule 1 (VCAM1) Biomarker Activity (AID 2284231); details: primary human lung fibroblasts
Summary of the method: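 VCAM-1 levels, lung fibroblasts, ELISA, 24 h exposure, increase scored relative to DMSO.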

[8] = UKN4_HCS_LUHMES_cell_viability: Viability Assessment in the University of Konstanz (UKN) Leist Lab Neurite Outgrowth Assay in human LUHMES cells (UKN4) (AID 2284232)
Summary of the method: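 LUHMES cells differentiated 2 days, replated without cAMP/GDNF, then exposed to compounds for 24 h from attachment. Viability read by high-content fluorescence imaging after 30 min live-staining with H-33342 and calcein-AM; bidirectional fit relative to DMSO baseline.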

Tumor necrosis factor (Homo sapiens), sequence (P01375 whole entry, looked up): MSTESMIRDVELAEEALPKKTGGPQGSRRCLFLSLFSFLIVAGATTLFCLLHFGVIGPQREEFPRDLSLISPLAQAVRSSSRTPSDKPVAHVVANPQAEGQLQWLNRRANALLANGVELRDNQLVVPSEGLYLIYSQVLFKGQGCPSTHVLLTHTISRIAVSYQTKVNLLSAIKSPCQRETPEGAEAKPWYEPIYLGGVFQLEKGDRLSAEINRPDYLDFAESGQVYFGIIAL

CCNS(=O)(=O)C(F)(F)C(F)(F)C(F)(F)C(F)(F)C(F)(F)C(F)(F)C(F)(F)C(F)(F)F
outcome [1]: inactive
AC50 [2]: 22.5 µM (active) and 30 µM (active)
outcome [3]: inactive
outcome [4]: inactive
AC50 [5]: 19.1 µM (active)
outcome [5]: inactive
outcome [6]: inactive
AC50 [7]: 30 µM (active) and 40.3 µM (active)

CCC[CH2][Sn]([Cl])([CH2]CCC)[CH2]CCC
AC50 [8]: 0.159 µM (active)
